Measurements: PubChem BioAssay (NCATS)
Inconclusive results are not listed. Unmarked numbers belong to inactive results. The source made the active and inactive calls. Calls come from the whole dose curve; as a rule, active = well fitted inhibition curve with a large enough effect; inconclusive = small, poorly fitted or top-dose-only effect; inactive = no such curve, though single readings can be large or run the other way.
Potency is the fitted concentration of half-maximal effect.

What follows are compounds tested against Tyrosine-protein kinase Yes (Homo sapiens) (UniProt P07947) (assay: qHTS for small molecule inhibitors of Yes1 kinase: Primary Screen (AID 686947; note: nearly all actives have a fitted effect of over 60% in size)). Conditions: Yes1 kinase biochemical qHTS inhibition; series mostly up to 76.9 µM; activity change, negative = inhibition: at the top concentration.
Tyrosine-protein kinase Yes (Homo sapiens), sequence (P07947 whole entry, looked up): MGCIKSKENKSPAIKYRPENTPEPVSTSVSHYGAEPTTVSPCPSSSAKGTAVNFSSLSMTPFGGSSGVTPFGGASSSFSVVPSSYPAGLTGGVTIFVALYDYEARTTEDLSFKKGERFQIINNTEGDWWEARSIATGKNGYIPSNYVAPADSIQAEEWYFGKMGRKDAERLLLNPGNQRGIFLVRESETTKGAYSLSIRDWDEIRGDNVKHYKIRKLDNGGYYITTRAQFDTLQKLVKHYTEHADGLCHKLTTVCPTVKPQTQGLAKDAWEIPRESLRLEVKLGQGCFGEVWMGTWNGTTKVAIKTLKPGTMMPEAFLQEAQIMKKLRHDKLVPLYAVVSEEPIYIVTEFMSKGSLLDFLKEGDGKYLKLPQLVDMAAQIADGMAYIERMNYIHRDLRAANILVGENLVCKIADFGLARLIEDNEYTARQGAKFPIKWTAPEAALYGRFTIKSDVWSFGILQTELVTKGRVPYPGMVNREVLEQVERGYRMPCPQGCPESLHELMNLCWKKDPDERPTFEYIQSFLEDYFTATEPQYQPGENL
Excerpt: The Src family of non-receptor protein tyrosine kinases contains nine members, including Yes1, Src, Fyn, Lyn, and […]. These kinases have important roles in a variety of cellular functions, such as cell proliferation, survival, and differentiation. Src, the most well characterized member of this family, has been previously identified as a proto-oncogene. […] In melanoma, it has been shown that Yes1, and not other family members, such as Src, is functionally involved in the malignant phenotype. Additionally, a recent study examining the downregulation of Yes1 by shRNA found significant effects on cell survival/growth for basal-like and Her2-positive breast cancers. Despite the potential for Yes1 to be a target for the above-described cancers, there are very few reports on the identification of potent and selective inhibitors of Yes1 kinase. Antagonists of Yes1 would further elucidate Yes1 biology and help to confirm whether Yes1 is a viable target for therapeutic intervention in a variety of cancers.
A compound that inhibits Yes1 could be important for the treatment of various cancers in which Yes1 is highly expressed and can also be used as a tool compound to help further elucidate Yes1 biology. To that end, we have developed a sensitive HTS biochemical assay for Yes1 activity. This assay was screened against several small compound libraries to look for modulators of activity. Inhibition is the desired output for this assay.
NIH Molecular Libraries Probe Production Centers Network [MLPCN]
NIH Chemical Genomics Center [NCGC]
Two micoliter of Yes1 enzyme (columns 1-2, 5-48; Millipore, Billerica, MA) are dispensed into Greiner, white solid-bottom 1536-well assay plates; columns 3 and 4 receive buffer without Yes1 as a control for maximum inhibition. Compounds (23 nL) are then transferred via Kalypsys pin tool equipped with 1536-pin array (10 nL slotted pins, V&P Scientific, San Diego, CA). […] Following addition of compound and a 20 minute incubation, 1 uL of substrate (ATP and poly-E4Y from Sigma-Aldrich, St. Louis, MO) is added, and the biochemical reaction is allowed to progress for 60 minutes at room temperature. The production of ADP is then quantified by the ADP-Glo Kit (Promega, Madison, WI). First, 2 uL of the first kit reagent is added, and the reaction is incubated for 45 minutes; then, 4 uL of the second kit reagent are added and the reaction is incubated for 30 minutes at which time the luminescence is read on a Viewlux plate reader (Perkin-Elmer, Waltham, MA). The final concentration of reagents in the reaction are 4 nM Yes1, 0.1 mM ATP, 100 uM EGTA, 10 mM MgCl2, 0.3 mg/mL poly(E4Y), 50 mM Tris pH 7.5, 1 mM DTT, 150 mM NaCl, 0.01% Brij-35, and 5% glycerol. Data are normalized to DMSO-treated control columns with (maximum signal) and without (minimum signal) enzyme.
In the case of `CC(C)OC(=O)C1=CN(C(=O)c2ccc(F)c(F)c2)CC(C)(C)c2c1[nH]c1ccccc21`, the “activity change, negative = inhibition” value is reported as -1.76%. For `CNCc1ccc(-c2[nH]c3cc(F)cc4c3c2CCNC4=O)cc1`, the Potency was 308 nM (active). In the case of `CCOc1cc(N2CCC(O)CC2)ccc1Nc1ncc2c(n1)N(C)c1ccccc1C(=O)N2C`, the “activity change, negative = inhibition” value is reported as -14.7%. With `CCCc1nn(C)c2c(=O)[nH]c(-c3cc(S(=O)(=O)N4CCN(C)CC4)ccc3OCC)nc12` the “activity change, negative = inhibition” value was -8.99%. With `CCCn1c(=O)c2[nH]c(C34CC5CC3C[C@@H](C5)C4)nc2n(CCC)c1=O` the “activity change, negative = inhibition” value was -3.1%. In the case of `c1ccc(-c2nn3c(c2-c2ccnc4cc(OCCN5CCOCC5)ccc24)CCC3)nc1`, the Potency is reported as 8670 nM (active). For `Cc1ccc2c(c1)C(=O)[C@@]1(O)CCN(c3ccccc3)C1=N2`, the “activity change, negative = inhibition” value was -5.54%. `Cn1cnc2c(F)c(Nc3ccc(Br)cc3Cl)c(C(=O)NOCCO)cc21` was tested, and the “activity change, negative = inhibition” value was -5.63%. With `C[C@]12CCC(=O)C=C1CC[C@@H]1[C@@H]2[C@@H](O)C[C@@]2(C)[C@H]1CC[C@]2(O)C(=O)CO` the “activity change, negative = inhibition” value was -8.16%. In the case of `O=c1[nH]c(-c2ccc(C(F)(F)F)cc2)nc2c1CSCC2`, the “activity change, negative = inhibition” value is reported as 7.32%. `CCN(CC)CCCC(C)Nc1nc(C)cc(Nc2ccc3nc(C)cc(N)c3c2)n1` (stereo not given) was tested, and the “activity change, negative = inhibition” value was -8.83%. `C[C@@H]1C[C@H]2[C@@H]3CCC4=CC(=O)C=C[C@]4(C)C3(F)[C@@H](O)C[C@]2(C)[C@@]1(O)C(=O)CO` (stereo not given in full) was tested, and the Potency was 34500 nM (active). In the case of `COc1ccc2c3n(c(=NC(=O)c4cccnc4)nc2c1OC)CCN3`, the “activity change, negative = inhibition” value is reported as -8.62%. `COc1ccccc1[C@H](c1cccc2ccccc12)[C@@](C)(C#N)C(=O)N1CCC(c2cccc(C(F)(F)F)c2)CC1` was tested, and the “activity change, negative = inhibition” value was 14.4%. For `C[C@]1(c2nc3c(C(N)=O)cccc3[nH]2)CCCN1`, the “activity change, negative = inhibition” value was 5.27%. For `COc1ccc2nc(S(=O)Cc3ncc(C)c(OC)c3C)[nH]c2c1` (stereo not given), the “activity change, negative = inhibition” value was -0.629%. `CNC(=O)c1ccc(N2C(=S)N(c3ccc(C#N)c(C(F)(F)F)c3)C(=O)C2(C)C)cc1F` was tested, and the “activity change, negative = inhibition” value was -3.72%. For `COc1ccc(-c2ccc3c(N4CCOC[C@H]4C)nc(N4CCOC[C@H]4C)nc3n2)cc1CO`, the “activity change, negative = inhibition” value was 2.31%. With `O=C(Nc1nc2ccccc2n1CCN1CCOCC1)c1cccc([N+](=O)[O-])c1` the “activity change, negative = inhibition” value was 60.2%. `COc1ccccc1-c1cccc(-c2c(O)c3cc(C#N)c(Cl)cc3[nH]c2=O)c1` was tested, and the “activity change, negative = inhibition” value was 21%. For `O=C(c1cc(Cc2n[nH]c(=O)c3ccccc23)ccc1F)N1CCN(C(=O)C2CC2)CC1`, the “activity change, negative = inhibition” value was 4.43%. In the case of `COc1c(Cl)cc2c([nH]c3cnccc32)c1NC(=O)c1cccnc1C`, the “activity change, negative = inhibition” value is reported as 16.6%. `Cn1c(=O)c(F)c(Nc2ccc(I)cc2F)c2c(=O)n(C[C@@H](O)CO)cnc21` was tested, and the “activity change, negative = inhibition” value was 6.66%. With `Nc1cccc(S(=O)(=O)N2CCCN(S(=O)(=O)c3ccc4c(c3)OCCO4)CC2)c1` the “activity change, negative = inhibition” value was -1.09%. In the case of `O=C1[C@H](Cc2ccc(O)cc2)N2C(=O)CCN(C(=O)NCc3ccccc3)[C@H]2CN1Cc1cccc2ccccc12`, the “activity change, negative = inhibition” value is reported as 15.6%. In the case of `Fc1ccc(Cl)cc1-c1nc(Nc2ccncc2)c2nccnc2n1`, the “activity change, negative = inhibition” value is reported as -24.4%. With `Nc1ncnc2nc(-c3ccc(N4CCOCC4)nc3)cc(-c3cccc(Br)c3)c12` the Potency was 3450 nM (active). `O=C(O)[C@@H](c1ccc(OCc2ccc3ccccc3n2)cc1)C1CCCC1` was tested, and the “activity change, negative = inhibition” value was 7.09%. With `CC(C)(N)C(=O)N[C@H](COCc1ccccc1)C(=O)N1CCC2(CC1)CN(S(C)(=O)=O)c1ccccc12` the “activity change, negative = inhibition” value was 12.6%. In the case of `O=C(C=Cc1ccc(/C=C/C(=O)Nc2ccc(C3=NCCN3)cc2)cc1)Nc1ccc(C2=NCCN2)cc1`, the “activity change, negative = inhibition” value is reported as 41%. `NC(=O)c1ccc(-c2nc(-c3ccc4c(c3)OCO4)c(-c3ccccn3)[nH]2)cc1` was tested, and the Potency was “inactive”. With `COc1cc(Nc2ncc3c(n2)-c2ccc(Cl)cc2C(c2c(F)cccc2OC)=NC3)ccc1C(=O)O` the Potency was 21.8 nM (active). With `CN(C)C(=O)c1ccc(S(=O)(=O)c2ccc(NC(=O)[C@@](C)(O)C(F)(F)F)c(Cl)c2)cc1` the “activity change, negative = inhibition” value was 9.12%. With `CCN(CCCO)CCCOc1ccc2c(Nc3cc(CC(=O)Nc4cccc(F)c4)[nH]n3)ncnc2c1` the Potency was 387 nM (active). For `CC1(C)SCCN(S(=O)(=O)c2ccc(OCC#CCO)cc2)[C@@H]1C(=O)NO`, the “activity change, negative = inhibition” value was 8.34%. In the case of `Cc1cc(Nc2nc(N[C@@H](C)c3ncc(F)cn3)ncc2Cl)n[nH]1`, the Potency is reported as 772 nM (active). For `Cc1cnc(Nc2ccc(OCCN3CCCC3)cc2)nc1Nc1cccc(S(=O)(=O)NC(C)(C)C)c1`, the “activity change, negative = inhibition” value was -9.39%. With `Cc1cccc(-c2[nH]c(C(C)(C)C)nc2-c2ccc3nccnc3c2)n1` the Potency was 688 nM (active). In the case of `CN(C(=O)c1ccc(F)cc1C(F)(F)F)C1CCN(c2nnc(-c3ccnn3C)c3ccccc23)CC1`, the “activity change, negative = inhibition” value is reported as 5.46%. With `CCCS(=O)(=O)Nc1ccc(F)c(C(=O)c2c[nH]c3ncc(-c4ccc(Cl)cc4)cc23)c1F` the Potency was 1370 nM (active).
